According to ChEMBL document CHEMBL1961873, “Compounds: GSK PKIS; Assays: Nanosyn kinase panel” (2012):

What was measured:
[1] = target: Tyrosine-protein kinase SYK (Homo sapiens) (UniProt P43405); conditions: at 1 µM
[2] = target: T1, Tyrosine-protein kinase Tec (Homo sapiens) (UniProt P42680); conditions: at 0.1 µM
T1 sequence (whole entry): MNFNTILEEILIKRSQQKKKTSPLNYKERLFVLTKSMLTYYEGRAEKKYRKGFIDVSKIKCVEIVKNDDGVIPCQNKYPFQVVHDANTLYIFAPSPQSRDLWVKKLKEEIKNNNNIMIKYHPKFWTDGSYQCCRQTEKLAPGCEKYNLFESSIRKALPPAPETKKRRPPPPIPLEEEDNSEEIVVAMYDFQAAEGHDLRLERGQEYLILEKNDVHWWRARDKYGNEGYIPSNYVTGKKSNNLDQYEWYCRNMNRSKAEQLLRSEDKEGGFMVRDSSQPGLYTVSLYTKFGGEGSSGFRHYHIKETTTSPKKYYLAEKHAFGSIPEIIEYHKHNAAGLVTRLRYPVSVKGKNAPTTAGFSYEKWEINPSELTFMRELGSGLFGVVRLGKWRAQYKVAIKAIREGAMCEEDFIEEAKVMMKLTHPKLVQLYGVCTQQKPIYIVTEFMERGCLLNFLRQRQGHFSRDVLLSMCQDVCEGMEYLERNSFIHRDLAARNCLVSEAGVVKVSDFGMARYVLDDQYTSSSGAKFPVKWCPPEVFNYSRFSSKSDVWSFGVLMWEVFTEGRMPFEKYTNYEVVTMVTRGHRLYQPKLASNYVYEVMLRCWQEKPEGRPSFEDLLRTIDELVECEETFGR

[3] = target: T1, Tyrosine-protein kinase Tec (Homo sapiens); conditions: at 1 µM
[4] = target: Angiopoietin-1 receptor (Homo sapiens) (UniProt Q02763); conditions: at 0.1 µM
[5] = target: Angiopoietin-1 receptor (Homo sapiens) (UniProt Q02763); conditions: at 1 µM
[6] = target: T2, Non-receptor tyrosine-protein kinase TNK1 (Homo sapiens) (UniProt Q13470); conditions: at 0.1 µM
T2 sequence (whole entry): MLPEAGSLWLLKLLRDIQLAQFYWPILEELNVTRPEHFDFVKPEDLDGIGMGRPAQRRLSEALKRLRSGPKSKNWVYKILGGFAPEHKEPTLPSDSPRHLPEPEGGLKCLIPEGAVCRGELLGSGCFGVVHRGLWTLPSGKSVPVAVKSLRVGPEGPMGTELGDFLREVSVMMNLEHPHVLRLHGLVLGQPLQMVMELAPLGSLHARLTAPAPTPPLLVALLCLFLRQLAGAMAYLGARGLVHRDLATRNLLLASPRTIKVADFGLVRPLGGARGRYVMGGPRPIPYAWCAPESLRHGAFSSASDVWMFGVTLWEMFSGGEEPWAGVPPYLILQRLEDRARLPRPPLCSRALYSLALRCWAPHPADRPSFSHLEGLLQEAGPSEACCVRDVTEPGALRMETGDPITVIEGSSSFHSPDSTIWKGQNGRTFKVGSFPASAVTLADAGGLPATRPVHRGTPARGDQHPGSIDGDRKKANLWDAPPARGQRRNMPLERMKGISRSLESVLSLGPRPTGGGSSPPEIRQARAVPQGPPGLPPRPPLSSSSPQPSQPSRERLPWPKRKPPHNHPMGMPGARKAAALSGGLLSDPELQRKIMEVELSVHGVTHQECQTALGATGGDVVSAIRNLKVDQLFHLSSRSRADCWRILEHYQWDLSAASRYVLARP

[7] = target: T2, Non-receptor tyrosine-protein kinase TNK1 (Homo sapiens); conditions: at 1 µM
[8] = target: Activated CDC42 kinase 1 (Homo sapiens) (UniProt Q07912); conditions: at 0.1 µM
[9] = target: Activated CDC42 kinase 1 (Homo sapiens) (UniProt Q07912); conditions: at 1 µM
[10] = target: High affinity nerve growth factor receptor (Homo sapiens) (UniProt P04629); conditions: at 0.1 µM
[11] = target: High affinity nerve growth factor receptor (Homo sapiens) (UniProt P04629); conditions: at 1 µM
[12] = target: BDNF/NT-3 growth factors receptor (Homo sapiens) (UniProt Q16620); conditions: at 0.1 µM
[13] = target: BDNF/NT-3 growth factors receptor (Homo sapiens) (UniProt Q16620); conditions: at 1 µM
[14] = target: NT-3 growth factor receptor (Homo sapiens) (UniProt Q16288); conditions: at 0.1 µM
[15] = target: NT-3 growth factor receptor (Homo sapiens) (UniProt Q16288); conditions: at 1 µM
[16] = target: T3, Tyrosine-protein kinase TXK (Homo sapiens) (UniProt P42681); conditions: at 0.1 µM
T3 sequence (whole entry): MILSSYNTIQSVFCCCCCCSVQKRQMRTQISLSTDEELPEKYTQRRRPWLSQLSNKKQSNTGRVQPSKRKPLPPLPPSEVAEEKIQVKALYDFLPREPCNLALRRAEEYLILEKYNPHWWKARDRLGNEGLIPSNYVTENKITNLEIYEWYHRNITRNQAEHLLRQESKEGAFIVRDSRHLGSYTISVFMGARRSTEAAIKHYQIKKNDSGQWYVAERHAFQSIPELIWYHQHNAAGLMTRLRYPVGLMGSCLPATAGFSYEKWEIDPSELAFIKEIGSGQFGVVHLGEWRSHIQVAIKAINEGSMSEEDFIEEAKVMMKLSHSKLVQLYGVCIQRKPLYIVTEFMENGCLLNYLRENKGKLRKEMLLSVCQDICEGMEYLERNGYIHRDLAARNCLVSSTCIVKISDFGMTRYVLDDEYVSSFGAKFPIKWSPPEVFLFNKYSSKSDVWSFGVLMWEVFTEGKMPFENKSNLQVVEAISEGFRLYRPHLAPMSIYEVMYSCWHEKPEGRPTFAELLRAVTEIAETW

[17] = target: T3, Tyrosine-protein kinase TXK (Homo sapiens); conditions: at 1 µM
[18] = target: Non-receptor tyrosine-protein kinase TYK2 (Homo sapiens) (UniProt P29597); conditions: at 0.1 µM;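 also: each value is a mean of the inhibition readings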
[19] = target: T4, Dual specificity protein kinase TTK (Homo sapiens) (UniProt P33981); conditions: at 1 µM;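 also: reported figures are mean TTK inhibition at 1 µM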
T4 sequence (whole entry): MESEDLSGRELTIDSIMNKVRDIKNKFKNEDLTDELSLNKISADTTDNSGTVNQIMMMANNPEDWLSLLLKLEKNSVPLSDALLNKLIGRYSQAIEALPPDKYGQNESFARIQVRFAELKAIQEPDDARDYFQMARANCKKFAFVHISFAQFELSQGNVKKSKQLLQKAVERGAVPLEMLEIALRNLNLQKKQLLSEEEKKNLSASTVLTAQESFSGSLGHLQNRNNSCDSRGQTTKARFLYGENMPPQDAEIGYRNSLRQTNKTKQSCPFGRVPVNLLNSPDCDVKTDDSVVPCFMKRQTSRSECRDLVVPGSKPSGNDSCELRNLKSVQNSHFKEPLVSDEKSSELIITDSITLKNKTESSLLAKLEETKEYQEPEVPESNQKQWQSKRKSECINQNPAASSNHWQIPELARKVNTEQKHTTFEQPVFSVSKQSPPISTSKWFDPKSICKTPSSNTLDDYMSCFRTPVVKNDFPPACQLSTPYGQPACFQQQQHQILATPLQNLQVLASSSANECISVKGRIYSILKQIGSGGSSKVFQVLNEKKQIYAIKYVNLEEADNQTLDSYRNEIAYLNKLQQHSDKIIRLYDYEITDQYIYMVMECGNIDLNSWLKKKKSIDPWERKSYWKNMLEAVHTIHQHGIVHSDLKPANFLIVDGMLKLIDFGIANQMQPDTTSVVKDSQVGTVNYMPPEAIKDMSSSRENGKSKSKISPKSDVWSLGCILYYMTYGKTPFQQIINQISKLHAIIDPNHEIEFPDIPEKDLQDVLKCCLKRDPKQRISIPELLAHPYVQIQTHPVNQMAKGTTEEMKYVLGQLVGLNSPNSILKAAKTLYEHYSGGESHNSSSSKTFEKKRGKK

[20] = target: T5, Aurora kinase A (Homo sapiens) (UniProt O14965); conditions: at 0.1 µM;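 also: each reported value is a mean percent inhibition of Aurora-A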
T5 sequence (whole entry): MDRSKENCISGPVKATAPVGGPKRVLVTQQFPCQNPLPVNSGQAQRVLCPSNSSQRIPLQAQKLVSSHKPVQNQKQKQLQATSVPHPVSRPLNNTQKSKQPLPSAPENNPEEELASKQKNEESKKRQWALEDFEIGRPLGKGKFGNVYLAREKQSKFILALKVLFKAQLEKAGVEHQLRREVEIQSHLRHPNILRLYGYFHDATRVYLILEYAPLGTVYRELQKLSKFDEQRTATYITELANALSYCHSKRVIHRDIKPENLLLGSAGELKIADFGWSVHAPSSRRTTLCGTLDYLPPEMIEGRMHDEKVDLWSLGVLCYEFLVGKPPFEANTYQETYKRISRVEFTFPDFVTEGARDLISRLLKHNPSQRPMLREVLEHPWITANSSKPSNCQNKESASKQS

Chain of BDNF/NT-3 growth factors receptor (Homo sapiens) (Q16620 32-822 limits assumed): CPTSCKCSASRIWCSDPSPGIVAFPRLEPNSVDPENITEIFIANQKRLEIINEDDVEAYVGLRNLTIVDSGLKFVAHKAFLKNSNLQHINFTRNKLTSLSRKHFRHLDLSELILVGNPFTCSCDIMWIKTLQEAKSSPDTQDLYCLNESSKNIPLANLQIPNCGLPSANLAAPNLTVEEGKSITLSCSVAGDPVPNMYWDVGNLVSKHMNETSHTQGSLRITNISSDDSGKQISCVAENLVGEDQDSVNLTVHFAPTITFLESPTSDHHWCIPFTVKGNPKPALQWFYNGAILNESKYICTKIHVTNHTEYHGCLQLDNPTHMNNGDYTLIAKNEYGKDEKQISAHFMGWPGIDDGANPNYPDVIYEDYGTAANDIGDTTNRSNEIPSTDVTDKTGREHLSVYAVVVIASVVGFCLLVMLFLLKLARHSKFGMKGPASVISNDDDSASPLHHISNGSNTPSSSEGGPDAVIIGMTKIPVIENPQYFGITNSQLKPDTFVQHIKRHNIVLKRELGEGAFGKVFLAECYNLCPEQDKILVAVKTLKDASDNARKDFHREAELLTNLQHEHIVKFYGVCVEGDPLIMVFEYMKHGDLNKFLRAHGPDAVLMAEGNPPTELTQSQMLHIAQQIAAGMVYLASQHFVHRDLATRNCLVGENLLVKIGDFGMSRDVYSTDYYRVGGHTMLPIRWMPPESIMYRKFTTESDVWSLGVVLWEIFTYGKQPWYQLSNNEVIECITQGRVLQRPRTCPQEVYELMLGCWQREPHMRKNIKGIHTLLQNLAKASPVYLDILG
Chain of Angiopoietin-1 receptor (Homo sapiens) (Q02763 whole entry): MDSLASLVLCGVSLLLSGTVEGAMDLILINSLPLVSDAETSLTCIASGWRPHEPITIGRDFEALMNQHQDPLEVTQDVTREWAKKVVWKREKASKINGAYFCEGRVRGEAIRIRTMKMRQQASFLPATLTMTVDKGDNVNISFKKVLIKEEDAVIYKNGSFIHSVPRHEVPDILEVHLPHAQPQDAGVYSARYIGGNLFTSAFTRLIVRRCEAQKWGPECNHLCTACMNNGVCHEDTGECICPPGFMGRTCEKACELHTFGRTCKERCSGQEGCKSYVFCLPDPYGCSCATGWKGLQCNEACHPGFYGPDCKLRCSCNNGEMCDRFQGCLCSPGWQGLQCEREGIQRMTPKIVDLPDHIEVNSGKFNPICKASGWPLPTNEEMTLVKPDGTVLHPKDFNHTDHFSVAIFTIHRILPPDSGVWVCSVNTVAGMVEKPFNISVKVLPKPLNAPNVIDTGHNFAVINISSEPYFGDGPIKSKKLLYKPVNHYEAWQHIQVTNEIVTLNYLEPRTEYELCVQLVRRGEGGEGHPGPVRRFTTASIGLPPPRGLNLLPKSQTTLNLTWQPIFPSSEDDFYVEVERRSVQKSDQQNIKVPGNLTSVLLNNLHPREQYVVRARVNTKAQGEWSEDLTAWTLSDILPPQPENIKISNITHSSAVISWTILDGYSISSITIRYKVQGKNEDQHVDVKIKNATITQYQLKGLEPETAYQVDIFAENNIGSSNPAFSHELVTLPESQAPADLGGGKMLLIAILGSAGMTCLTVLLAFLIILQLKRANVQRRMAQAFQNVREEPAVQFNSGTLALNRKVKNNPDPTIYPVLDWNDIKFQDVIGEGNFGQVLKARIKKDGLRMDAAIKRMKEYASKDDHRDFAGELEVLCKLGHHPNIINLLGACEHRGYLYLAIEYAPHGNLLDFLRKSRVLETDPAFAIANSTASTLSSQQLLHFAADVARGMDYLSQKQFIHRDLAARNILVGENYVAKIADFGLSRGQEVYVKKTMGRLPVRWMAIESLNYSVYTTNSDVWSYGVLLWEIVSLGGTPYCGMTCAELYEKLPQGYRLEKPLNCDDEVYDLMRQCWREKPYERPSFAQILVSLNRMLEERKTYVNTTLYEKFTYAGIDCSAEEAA
Chain of High affinity nerve growth factor receptor (Homo sapiens) (P04629 33-796 limits assumed): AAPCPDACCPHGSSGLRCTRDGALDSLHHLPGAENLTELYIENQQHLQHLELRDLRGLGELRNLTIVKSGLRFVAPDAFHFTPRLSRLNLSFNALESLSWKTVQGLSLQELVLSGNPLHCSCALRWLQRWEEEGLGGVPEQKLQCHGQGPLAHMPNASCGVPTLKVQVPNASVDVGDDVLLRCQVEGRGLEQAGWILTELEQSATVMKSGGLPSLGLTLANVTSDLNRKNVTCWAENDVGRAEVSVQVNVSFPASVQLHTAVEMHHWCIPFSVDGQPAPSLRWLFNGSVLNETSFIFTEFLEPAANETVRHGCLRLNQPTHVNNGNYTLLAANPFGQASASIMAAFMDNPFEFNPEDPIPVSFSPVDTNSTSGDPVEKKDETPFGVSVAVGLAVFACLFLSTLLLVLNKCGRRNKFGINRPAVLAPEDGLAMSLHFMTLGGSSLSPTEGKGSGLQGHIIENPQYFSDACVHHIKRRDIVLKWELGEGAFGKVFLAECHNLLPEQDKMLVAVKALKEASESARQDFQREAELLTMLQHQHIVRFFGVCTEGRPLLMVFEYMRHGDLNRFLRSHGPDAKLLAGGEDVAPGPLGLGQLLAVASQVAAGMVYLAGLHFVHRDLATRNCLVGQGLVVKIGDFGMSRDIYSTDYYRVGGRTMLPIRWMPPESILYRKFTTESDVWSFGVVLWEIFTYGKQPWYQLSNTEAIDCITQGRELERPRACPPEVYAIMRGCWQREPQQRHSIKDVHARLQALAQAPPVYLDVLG
Chain of NT-3 growth factor receptor (Homo sapiens) (Q16288 32-839 limits assumed): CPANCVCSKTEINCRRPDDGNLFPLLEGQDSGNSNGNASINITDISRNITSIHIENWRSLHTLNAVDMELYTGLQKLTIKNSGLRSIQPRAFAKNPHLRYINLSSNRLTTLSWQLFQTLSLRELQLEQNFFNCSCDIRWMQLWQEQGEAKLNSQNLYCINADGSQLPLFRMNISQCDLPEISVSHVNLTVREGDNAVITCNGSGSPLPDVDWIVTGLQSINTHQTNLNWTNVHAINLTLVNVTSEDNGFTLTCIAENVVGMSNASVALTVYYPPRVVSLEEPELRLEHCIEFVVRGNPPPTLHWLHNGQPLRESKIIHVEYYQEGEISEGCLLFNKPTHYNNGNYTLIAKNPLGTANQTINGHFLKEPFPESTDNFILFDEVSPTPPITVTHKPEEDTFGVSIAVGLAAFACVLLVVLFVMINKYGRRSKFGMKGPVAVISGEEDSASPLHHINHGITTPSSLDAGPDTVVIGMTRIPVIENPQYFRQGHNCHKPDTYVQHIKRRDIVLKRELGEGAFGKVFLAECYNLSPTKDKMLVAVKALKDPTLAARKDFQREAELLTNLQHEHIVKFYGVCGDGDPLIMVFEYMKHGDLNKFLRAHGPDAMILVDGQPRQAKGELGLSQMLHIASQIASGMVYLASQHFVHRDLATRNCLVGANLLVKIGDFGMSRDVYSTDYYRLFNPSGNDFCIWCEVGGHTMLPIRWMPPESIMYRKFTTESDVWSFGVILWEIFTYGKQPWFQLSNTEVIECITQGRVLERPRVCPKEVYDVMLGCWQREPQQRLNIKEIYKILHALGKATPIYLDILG
Chain of Activated CDC42 kinase 1 (Homo sapiens) (Q07912 whole entry, looked up): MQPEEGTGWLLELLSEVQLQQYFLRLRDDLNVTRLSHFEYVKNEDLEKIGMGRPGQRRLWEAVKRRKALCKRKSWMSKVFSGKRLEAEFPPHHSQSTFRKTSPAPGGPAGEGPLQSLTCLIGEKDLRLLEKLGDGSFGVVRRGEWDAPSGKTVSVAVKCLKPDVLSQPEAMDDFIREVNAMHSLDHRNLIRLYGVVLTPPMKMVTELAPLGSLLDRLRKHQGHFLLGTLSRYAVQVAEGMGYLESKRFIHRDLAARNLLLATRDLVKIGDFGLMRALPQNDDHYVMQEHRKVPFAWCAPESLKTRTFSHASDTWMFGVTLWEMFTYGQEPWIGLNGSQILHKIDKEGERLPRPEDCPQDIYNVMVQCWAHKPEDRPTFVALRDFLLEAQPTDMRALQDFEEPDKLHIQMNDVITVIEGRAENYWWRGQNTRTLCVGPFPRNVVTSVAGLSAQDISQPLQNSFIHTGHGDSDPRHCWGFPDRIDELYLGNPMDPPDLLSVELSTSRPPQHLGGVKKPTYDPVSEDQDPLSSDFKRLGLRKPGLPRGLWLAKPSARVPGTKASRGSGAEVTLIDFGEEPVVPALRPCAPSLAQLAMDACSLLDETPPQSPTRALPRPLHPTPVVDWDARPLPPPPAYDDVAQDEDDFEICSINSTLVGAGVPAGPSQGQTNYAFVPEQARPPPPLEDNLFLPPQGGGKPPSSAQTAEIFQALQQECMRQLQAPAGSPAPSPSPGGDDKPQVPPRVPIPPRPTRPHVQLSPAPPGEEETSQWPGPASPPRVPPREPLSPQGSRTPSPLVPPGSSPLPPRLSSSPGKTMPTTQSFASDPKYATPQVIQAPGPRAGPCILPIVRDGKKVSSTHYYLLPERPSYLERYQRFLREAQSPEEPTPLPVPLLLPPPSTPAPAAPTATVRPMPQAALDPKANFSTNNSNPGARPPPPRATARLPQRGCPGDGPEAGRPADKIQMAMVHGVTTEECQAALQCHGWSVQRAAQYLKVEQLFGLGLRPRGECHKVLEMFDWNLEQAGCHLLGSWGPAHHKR

Row | SMILES | inhibition [1] [%] | inhibition [2] [%] | inhibition [3] [%] | inhibition [4] [%] | inhibition [5] [%] | inhibition [6] [%] | inhibition [7] [%] | inhibition [8] [%] | inhibition [9] [%] | inhibition [10] [%] | inhibition [11] [%] | inhibition [12] [%] | inhibition [13] [%] | inhibition [14] [%] | inhibition [15] [%] | inhibition [16] [%] | inhibition [17] [%] | inhibition [18] [%] | inhibition [19] [%] | inhibition [20] [%]
1 | CCS(=O)(=O)c1ccc(OC)c(Nc2ncc(-c3cccc(OC)c3)o2)c1 | -2.39 | 8.3 | 35.5 | 3.35 | 16.1 | 49 | 90.6 | 2.52 | 15.3 | 7.51 | 30.9 | 7.72 | 43.5 | 11.7 | 49.3 | 14.5 | 53.4 | -5.06 | 7.02 | 4.52
2 | COc1cc(Nc2nccc(-c3cnn4ncccc34)n2)cc(OC)c1 | 61.2 | 9.2 | 42.9 | 7.05 | 39.6 | 26.8 | 64.4 | 3.06 | 35.6 | 0.98 | 26.7 | 5.6 | 39.5 | 9.63 | 45.6 | 5.79 | 31.4 | 4.29 | 15.4 | 20.9
3 | NS(=O)(=O)c1cccc(Nc2cc(-c3ccc(F)cc3)n[nH]2)c1 | -1 | 3.27 | 6.08 | 0.52 | 4.79 | 2.68 | 16.2 | 0.5 | 2.57 | 2.83 | 19.2 | 4.73 | 26.1 | 6.62 | 27.9 | 3.74 | 3.31 | -3.9 | – | 1.29
4 | COc1ccc(-c2nn3ncccc3c2-c2ccnc(Nc3cccc(C(F)(F)F)c3)n2)cc1 | -2.11 | 1.14 | 4.73 | 2.11 | 9.2 | 7.47 | 9.47 | 0.73 | 0.85 | 1.79 | 3.94 | 1.95 | 3.32 | 2.64 | 1.56 | 0.17 | 3.03 | 0.38 | 6.51 | 2.9
5 | Cc1cc(O)cc(C)c1/C=C/c1cncc(C(=O)N(C)C)c1 | 2.96 | 3.84 | 5.03 | 5.65 | 10.7 | – | 1.79 | 1.45 | 2.24 | 2.88 | 2.43 | 1.59 | 0.08 | 2.73 | 1.59 | 2.92 | 3.74 | -1.5 | 4.52 | 2.58
6 | CN(C)CCCn1c(-c2nonc2N)nc2cnccc21 | 0.37 | 4 | 4.06 | 0.92 | 1.59 | 1.08 | -3.93 | 0.54 | 0.77 | 1.3 | 3.29 | -0.15 | 3.55 | -0.01 | 3.2 | 3.61 | 4.3 | -2.99 | 0.63 | 3.15
